ULK1 inh: blocks human autophagy kinase ULK1; AID 1259251; 30,000 tested, 1.9% active; inhibition, % at 5.96 µM; AlphaScreen Atg13 phosphorylation by ULK1, luminescence; O75385; in the data active = inhibition above about 43%;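 also: 0% = median of compound wells and 100% = no enzyme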
Target sequence (O75385 whole entry, looked up): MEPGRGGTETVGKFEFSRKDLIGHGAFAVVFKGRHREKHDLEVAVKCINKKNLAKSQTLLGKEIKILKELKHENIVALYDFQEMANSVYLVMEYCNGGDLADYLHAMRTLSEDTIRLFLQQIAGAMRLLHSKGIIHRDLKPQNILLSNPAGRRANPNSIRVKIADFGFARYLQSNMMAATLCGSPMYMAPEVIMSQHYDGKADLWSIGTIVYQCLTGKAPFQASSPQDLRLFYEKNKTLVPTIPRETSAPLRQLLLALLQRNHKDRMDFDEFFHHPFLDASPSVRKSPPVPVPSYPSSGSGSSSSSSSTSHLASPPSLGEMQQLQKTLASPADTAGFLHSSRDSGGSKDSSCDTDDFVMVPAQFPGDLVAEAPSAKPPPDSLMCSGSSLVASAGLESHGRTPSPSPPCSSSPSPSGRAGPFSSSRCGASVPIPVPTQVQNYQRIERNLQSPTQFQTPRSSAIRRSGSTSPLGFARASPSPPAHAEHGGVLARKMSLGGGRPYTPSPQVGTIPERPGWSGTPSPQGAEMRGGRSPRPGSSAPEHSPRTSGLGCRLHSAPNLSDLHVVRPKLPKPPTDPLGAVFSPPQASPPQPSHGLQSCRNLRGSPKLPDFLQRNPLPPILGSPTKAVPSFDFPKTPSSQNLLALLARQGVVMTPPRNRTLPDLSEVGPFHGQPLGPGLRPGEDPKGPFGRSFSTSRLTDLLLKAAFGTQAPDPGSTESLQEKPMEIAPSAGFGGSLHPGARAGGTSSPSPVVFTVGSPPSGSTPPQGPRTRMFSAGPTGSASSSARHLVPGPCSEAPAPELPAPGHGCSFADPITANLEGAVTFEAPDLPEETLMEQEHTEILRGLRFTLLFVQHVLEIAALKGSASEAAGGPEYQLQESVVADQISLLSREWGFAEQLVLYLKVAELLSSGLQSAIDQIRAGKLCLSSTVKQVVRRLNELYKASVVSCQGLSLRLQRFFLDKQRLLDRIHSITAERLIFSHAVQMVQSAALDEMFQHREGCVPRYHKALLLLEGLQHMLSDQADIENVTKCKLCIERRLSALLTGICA
ASK1 primary: inhibitors of human ASK1 kinase | AlphaScreen MKK6 phosphorylation by ASK1, luminescence | 22,000 tested, 0.99% active | inhibition, % at 7.44 µM | Q99683; in the data active = inhibition above about 35%;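 also: 0% = median of compound wells and 100% = no enzyme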
Starred values were filed as active, the others as inactive; · = no result given. In the library only some 2.5% were active in any assay of this set; here they are far more common.

SMILES | ULK1 inh | ASK1 primary
CC(CO)NC(=O)C1C=C2c3cccc4[nH]cc(c34)C[C@H]2N(C)C1 (some centres undefined) | 22.1 | ·
CCC(Br)(CC)C(=O)NC(N)=O | 81.8* | ·
OCCN(CCO)CCO | 8.0 | ·
C[C@]12CCC(=O)C=C1CC[C@@H]1[C@@H]2CC[C@]2(C)C(=O)CC[C@@H]12 | -19.6 | ·
CN(C)[C@@H]1C(=O)C(C(N)=O)=C(O)[C@@]2(O)C(=O)C3=C(O)c4c(O)ccc(Cl)c4[C@@](C)(O)C3C[C@@H]12 (some centres undefined) | 49.2* | ·
CCC(=O)OC(Cc1ccccc1)(c1ccccc1)[C@H](C)CN(C)C (some centres undefined) | 94.6* | ·
CCC(CO)NC(=O)[C@@H]1C=C2c3cccc4[nH]cc(c34)C[C@H]2N(C)C1 (some centres undefined) | 53.3* | ·
O=c1oc2ccccc2c(O)c1Cc1c(O)c2ccccc2oc1=O | -1.7 | ·
CC(CCc1ccccc1)NC(C)C(O)c1ccc(O)cc1 (centres undefined) | 3.3 | ·
NCCc1cc(O)c(O)cc1O | 90.9* | ·
CN(C)[C@@H]1C(=O)C(C(N)=O)=C(O)[C@@]2(O)C(=O)C3=C(O)c4c(O)cccc4[C@@](C)(O)[C@H]3C[C@@H]12 | 24.4 | ·
CCC1(CCC(C)C)C(=O)NC(=O)NC1=O | 9.2 | ·
CN1C[C@H](C(=O)N[C@]2(C)O[C@@]3(O)C4CCCN4C(=O)[C@H](Cc4ccccc4)N3C2=O)C=C2c3cccc4[nH]cc(c34)C[C@H]21 (some centres undefined) | 23.1 | ·
C[C@H](N)[C@H](O)c1ccccc1 | -10.4 | ·
CN1C2CCC1C(C(=O)O)C(OC(=O)c1ccccc1)C2 (centres undefined) | 9.2 | ·

Bioassay records as filed in PubChem BioAssay.
